In the supplement of paper PMC6411743:
± gives the standard deviation of the averaged measurements. Targets with the largest changes are over-represented here; the source holds about 6,500 in all.

compound: Nc1ncnc2c1ncn2[C@@H]1O[C@H](COP(=O)(O)OP(=O)(O)OP(=O)(O)O)[C@@H](O)[C@H]1O [adenosine triphosphate]; assay: NP40-soluble protein abundance relative to vehicle (solubility fold change) (ratio); higher = more soluble protein in presence of ATP; settings: concentration: 10mM
Outline: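 Crude Jurkat lysate, prepared by Dounce homogenisation, was exposed to eight concentrations from 0.1 to 10 mM for 10 min at room temperature and then 3 min at 37 °C. Solubilisation used 0.8% NP40 with benzonase for 60 min at 4 °C, followed by ultracentrifugation and TMT labelling of the supernatant for LC-MS/MS. After vsn normalisation of intensities, each value is the fold change against the detergent-processed vehicle within each replicate, across three independent experiments.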

UniProt Q9Y592, sequence (Q9Y592 whole entry, one chain of several): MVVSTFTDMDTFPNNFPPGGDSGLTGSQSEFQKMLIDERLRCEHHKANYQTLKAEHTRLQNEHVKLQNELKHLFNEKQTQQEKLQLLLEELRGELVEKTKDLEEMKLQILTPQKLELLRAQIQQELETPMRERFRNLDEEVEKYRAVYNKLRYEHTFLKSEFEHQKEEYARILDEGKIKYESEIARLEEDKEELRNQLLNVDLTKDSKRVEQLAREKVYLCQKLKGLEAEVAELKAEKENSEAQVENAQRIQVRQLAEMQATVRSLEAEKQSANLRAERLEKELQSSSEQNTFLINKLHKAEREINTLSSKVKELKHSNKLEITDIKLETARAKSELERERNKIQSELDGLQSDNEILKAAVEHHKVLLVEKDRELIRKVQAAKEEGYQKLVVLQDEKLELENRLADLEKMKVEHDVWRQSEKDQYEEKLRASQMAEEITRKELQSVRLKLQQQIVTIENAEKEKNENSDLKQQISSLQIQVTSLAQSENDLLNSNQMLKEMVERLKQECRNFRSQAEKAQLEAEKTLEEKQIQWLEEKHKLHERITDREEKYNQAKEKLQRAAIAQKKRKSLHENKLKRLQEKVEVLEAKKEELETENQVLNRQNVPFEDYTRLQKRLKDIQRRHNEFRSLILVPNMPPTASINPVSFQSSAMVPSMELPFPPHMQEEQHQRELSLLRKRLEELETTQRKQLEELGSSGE
UniProt P04406, sequence (P04406 whole entry, looked up, one chain of several): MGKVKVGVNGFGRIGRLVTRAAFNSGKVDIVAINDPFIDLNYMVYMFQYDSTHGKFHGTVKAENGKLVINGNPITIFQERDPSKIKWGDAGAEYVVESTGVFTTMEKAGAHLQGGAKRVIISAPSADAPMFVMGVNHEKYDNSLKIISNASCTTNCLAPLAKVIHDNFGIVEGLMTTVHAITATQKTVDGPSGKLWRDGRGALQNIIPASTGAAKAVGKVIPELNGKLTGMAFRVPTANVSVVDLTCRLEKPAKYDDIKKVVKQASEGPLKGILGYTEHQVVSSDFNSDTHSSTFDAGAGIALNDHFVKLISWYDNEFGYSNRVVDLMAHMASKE
UniProt Q96GD4, sequence (Q96GD4 whole entry, one chain of several): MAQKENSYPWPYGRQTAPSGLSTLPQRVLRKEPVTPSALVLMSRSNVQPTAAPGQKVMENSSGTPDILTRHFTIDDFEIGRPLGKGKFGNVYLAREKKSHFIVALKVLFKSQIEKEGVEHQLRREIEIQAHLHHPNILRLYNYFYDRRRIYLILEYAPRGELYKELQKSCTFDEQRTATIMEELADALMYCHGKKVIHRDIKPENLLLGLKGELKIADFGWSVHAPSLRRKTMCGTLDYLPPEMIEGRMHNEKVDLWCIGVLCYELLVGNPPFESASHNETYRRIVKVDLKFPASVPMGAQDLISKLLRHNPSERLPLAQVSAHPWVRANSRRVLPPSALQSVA
UniProt O75165, sequence (O75165 whole entry): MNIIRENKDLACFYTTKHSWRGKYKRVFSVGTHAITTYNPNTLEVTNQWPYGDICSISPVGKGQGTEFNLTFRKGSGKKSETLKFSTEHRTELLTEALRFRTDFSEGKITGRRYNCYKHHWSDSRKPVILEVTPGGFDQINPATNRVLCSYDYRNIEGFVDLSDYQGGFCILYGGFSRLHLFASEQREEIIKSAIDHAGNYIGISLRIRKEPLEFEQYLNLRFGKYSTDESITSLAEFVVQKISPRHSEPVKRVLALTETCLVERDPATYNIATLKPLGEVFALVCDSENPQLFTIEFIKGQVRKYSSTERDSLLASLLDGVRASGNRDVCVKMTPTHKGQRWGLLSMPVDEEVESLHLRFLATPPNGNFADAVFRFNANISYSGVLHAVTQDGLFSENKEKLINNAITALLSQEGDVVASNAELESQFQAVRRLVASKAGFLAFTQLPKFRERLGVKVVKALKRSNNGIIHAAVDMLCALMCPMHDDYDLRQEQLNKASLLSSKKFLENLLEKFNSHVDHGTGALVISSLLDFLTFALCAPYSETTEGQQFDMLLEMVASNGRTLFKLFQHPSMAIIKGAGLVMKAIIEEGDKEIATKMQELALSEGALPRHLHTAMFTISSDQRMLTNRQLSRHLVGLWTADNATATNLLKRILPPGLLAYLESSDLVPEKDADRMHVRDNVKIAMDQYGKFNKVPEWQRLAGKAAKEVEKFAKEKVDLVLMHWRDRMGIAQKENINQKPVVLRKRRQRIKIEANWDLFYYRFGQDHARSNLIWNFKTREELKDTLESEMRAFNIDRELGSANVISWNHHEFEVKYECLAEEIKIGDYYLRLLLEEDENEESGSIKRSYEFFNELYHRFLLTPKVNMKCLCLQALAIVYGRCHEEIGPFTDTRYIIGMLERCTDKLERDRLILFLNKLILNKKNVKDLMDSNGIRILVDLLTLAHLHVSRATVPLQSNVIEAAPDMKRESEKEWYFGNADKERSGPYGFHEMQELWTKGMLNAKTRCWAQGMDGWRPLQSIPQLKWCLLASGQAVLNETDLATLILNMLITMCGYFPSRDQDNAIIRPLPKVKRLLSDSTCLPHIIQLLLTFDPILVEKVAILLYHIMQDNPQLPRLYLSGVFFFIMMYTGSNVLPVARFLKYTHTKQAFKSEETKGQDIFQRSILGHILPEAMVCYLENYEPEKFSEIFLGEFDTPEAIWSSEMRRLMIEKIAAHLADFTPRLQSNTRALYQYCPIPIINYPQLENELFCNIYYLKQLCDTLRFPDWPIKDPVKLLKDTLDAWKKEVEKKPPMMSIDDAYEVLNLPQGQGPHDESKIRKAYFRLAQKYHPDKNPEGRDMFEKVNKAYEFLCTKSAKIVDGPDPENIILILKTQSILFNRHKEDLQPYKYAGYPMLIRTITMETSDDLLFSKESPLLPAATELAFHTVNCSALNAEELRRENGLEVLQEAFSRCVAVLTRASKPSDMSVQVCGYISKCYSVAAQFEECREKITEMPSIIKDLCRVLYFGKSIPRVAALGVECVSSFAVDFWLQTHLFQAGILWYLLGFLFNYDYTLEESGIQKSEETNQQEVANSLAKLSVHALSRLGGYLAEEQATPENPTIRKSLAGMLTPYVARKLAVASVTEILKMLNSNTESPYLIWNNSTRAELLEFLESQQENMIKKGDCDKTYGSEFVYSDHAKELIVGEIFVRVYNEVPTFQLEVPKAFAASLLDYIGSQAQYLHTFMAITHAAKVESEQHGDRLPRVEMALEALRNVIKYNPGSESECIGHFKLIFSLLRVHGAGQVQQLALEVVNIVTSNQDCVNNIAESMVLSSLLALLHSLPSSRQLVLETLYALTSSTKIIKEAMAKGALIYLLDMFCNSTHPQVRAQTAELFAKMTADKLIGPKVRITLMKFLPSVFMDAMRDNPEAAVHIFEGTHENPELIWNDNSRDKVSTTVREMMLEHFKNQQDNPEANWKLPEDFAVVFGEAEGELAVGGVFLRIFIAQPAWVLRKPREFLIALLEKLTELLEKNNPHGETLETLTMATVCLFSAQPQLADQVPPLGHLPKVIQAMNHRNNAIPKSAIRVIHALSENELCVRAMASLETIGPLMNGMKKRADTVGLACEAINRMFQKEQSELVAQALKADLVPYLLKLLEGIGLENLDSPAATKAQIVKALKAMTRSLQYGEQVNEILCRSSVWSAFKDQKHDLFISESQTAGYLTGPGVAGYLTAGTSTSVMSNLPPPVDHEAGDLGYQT
UniProt Q96HP4, sequence (Q96HP4 whole entry, one chain of several): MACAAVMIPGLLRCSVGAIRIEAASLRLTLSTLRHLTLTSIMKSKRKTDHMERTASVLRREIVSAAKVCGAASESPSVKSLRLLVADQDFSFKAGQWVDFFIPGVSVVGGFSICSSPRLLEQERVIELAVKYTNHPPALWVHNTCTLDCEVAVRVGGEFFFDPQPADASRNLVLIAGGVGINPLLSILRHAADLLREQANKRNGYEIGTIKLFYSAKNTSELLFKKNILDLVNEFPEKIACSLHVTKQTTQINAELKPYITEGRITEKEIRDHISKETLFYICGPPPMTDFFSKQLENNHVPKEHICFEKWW
UniProt P52272, sequence (P52272 whole entry, one chain of several): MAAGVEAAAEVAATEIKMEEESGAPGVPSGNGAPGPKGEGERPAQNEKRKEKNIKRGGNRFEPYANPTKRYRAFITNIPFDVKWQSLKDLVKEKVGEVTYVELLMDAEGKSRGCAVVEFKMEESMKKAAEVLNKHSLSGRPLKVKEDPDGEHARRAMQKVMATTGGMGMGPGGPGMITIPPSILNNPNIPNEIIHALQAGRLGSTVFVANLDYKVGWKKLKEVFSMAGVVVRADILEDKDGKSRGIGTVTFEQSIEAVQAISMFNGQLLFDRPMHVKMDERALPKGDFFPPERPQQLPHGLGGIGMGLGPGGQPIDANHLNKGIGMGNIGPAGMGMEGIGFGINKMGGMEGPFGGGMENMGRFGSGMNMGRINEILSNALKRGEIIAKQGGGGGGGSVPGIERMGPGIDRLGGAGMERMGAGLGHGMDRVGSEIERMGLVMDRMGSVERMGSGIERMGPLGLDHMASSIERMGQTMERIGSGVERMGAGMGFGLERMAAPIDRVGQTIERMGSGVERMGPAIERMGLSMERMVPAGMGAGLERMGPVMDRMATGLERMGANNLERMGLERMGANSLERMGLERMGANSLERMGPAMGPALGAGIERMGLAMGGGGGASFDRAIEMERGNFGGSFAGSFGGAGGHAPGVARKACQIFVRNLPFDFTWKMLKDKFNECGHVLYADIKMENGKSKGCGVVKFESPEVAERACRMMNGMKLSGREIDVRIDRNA
UniProt O00560, sequence (O00560 whole entry): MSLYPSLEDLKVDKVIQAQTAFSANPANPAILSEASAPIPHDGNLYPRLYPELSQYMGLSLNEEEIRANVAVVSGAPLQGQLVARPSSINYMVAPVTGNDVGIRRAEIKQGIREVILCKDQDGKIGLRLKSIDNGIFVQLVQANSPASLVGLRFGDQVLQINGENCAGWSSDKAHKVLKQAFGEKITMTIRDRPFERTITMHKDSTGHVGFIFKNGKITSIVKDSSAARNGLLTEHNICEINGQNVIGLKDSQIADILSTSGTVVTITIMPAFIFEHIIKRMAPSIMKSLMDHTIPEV

Target	NP40-soluble protein abundance
UniProt O00560|O00560-2	0.957 ± 0.031
DNAJC13 (UniProt O75165)	1.73 ± 0.22
DYNC1LI2 (UniProt O43237)	0.932 ± 0.032
J3KNW7|Q9Y592|Q9Y592-2 (UniProt Q9Y592)	0.993 ± 0.077
SLC25A20 (UniProt O43772)	0.974 ± 0.0095
C9JLB7|Q96HP4 (UniProt Q96HP4)	1.05 ± 0.042
B1AJY7|O75832 (UniProt O75832)	0.863 ± 0.043
A0A0A0MTC1|A0A0A0MTR7 (UniProt Q63HN8)	1.11 ± 0.031
H3BPD5|P78549|P78549-2|P78549-3 (UniProt P78549)	1.89 ± 0.12
J3KTD6|Q96GD4|Q96GD4-5 (UniProt Q96GD4)	1.76 ± 0.072
A0A0C4DGQ5|P04632 (UniProt P04632)	0.875 ± 0.06
A0A0G2JPT5|O75943|O75943-2 (UniProt O75943)	1.65 ± 0.33
B7ZBA0|Q8NI27 (UniProt Q8NI27)	2.4 ± 0.21
A0A0C4DGB9|Q9H2U2 (UniProt Q9H2U2)	0.919 ± 0.037
E9PEN0|Q8WYH8|Q8WYH8-2 (UniProt Q8WYH8)	1.86 ± 0.39
E7EUT5|P04406 (UniProt P04406)	0.944 ± 0.059
B4DWF2|Q9UKS7|Q9UKS7-2 (UniProt Q9UKS7)	1.2 ± 0.066
H0YNP8|Q99081-3|Q99081 (UniProt Q99081)	0.921 ± 0.046

Target	NP40-soluble protein abundance
UniProt O43865	0.969 ± 0.043
A0A0B4J2C3|P13693|Q5W0H4 (UniProt P13693)	0.909 ± 0.048
A0A0C4DGS0|P56556 (UniProt P56556)	0.909 ± 0.031
J3KTE4|J3QR09|P84098 (UniProt P84098)	1.05 ± 0.094
MED7 (UniProt O43513)	1.28 ± 0.34
M0QZM1|M0R019|P52272|P52272-2 (UniProt P52272)	1.06 ± 0.024
UniProt O00567	2.11 ± 0.2
E5RFJ1|Q96MF7 (UniProt Q96MF7)	1 ± 0.034
A8MT02|P14678|P14678-2|P14678-3 (UniProt P14678)	1.63 ± 0.13
H7C0H2|Q96EV2|H0Y3K4 (UniProt Q96EV2)	0.951 ± 0.059
H3BUX2|J3KNF8|O43169 (UniProt O43169)	0.781 ± 0.084
I3L2M1|J3KNL2|Q8WYJ6 (UniProt Q8WYJ6)	0.941 ± 0.033
UniProt A0FGR8-2|H7BXI1|A0FGR8-6	1.02 ± 0.047
E7EQI7|Q12768 (UniProt Q12768)	1.02 ± 0.05
A0A087WYN9|Q7Z478 (UniProt Q7Z478)	2.74 ± 0.062
F8W057|Q9GZN1|Q9GZN1-2 (UniProt Q9GZN1)	1.17 ± 0.089
HAT1 (UniProt O14929)	0.955 ± 0.04
J9JID7|Q03252 (UniProt Q03252)	1.09 ± 0.059
